Screening results as filed in PubChem BioAssay.
Shown are actives, neighbours in structure and some others; about 1.1% of the full set was active somewhere.
Giardia FBPA inh – qHTS Assay for Inhibitors of Fructose-1,6-bisphosphate Aldolase from Giardia Lamblia; A8B2U2; Potency, µM (doses to about 59.6 µM), without a hit: at the top dose activity, negative = inhibition, usual class: inhibitors; purified Giardia FBPA; actives 0.71% (n = 290,000); note: % is set by controls: 0 for no effect and ±100 for the full control effect; nearly all actives have a fitted effect of over 55% in size
Target sequence (A8B2U2 whole entry, looked up): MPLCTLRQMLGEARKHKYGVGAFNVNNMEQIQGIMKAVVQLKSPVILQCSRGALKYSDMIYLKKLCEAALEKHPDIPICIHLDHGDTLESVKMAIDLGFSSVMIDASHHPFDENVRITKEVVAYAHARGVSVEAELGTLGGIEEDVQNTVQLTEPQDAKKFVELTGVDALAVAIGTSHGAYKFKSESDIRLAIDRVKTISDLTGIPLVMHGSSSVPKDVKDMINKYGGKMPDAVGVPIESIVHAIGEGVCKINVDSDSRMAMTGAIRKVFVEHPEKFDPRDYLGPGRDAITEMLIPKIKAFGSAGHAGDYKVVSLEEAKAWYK
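40 nM FBPA preincubated 10 min at RT with compound (up to 57.5 uM final), then substrate plus GAPDH/TPI/NAD/arsenate coupling and diaphorase/resazurin added. Fluorescence read after 20 min at RT, 525/598 nm.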
RE007 growth inh – qHTS Assay for Inhibitors of the HIV-1 protein Vpr. Potency, µM (top dose mostly 92.2 µM), for inactives: at the highest dose activity change, negative = less growth, actives largely listed as inhibitors. S. pombe RE007 Vpr strain, BacTiter-Glo ATP luminescence, 24 h. AID 651644, 2012. actives 0.21% (n = 360,000); active = well fitted falling curve with a large enough effect; inconclusive = small, poorly fitted or top-dose-only effect; inactive = no such curve, though single readings can be large or run the other way; note: % is set by controls: 0 for no effect and ±100 for the full control effect; nearly all actives have a fitted effect of over 50% in size
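Fission yeast strain RE007, carrying one chromosomally integrated HIV-1 vpr copy, was seeded at OD 0.01 in PMG+AL medium with 23 nL pinned compound. After 24 h at 30 °C and 99% humidity, viability was read by BacTiter-Glo luminescence.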
Tb PYK inh – qHTS of Trypanosoma Brucei Inhibitors; AID 624173, 2012; Potency, µM (doses to about 76.8 µM), without a hit: at the top dose activity, negative = inhibition, actives largely listed as inhibitors; actives 0.12% (n = 410,000); pyruvate kinase (Trypanosoma brucei), Q57TT1; TbPYK enzyme, Kinase-Glo Plus ATP luminescence, 45 min; note: % is set by controls: 0 for no effect and ±100 for the full control effect; nearly all actives have a fitted effect of over 50% in size
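ADP (130 uM final) triggers the TbPYK reaction after compound addition; incubation is 45 min at room temperature. Kinase-Glo Plus is then added and luminescence imaged. Normalized data are fitted to concentration-effect curves.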
SARS PLpro yeast – qHTS of Yeast-based Assay for SARS-CoV PLP; S. cerevisiae expressing SARS-CoV PLpro, growth rescue; Potency, µM (series often up to 32.9 µM), without a hit: top-dose activity, positive = growth rescue, hits mostly activators; actives 0.19% (n = 330,000); AID 485353, 2010; calls by dose curve; note: 0% is about no effect; nearly all actives have a fitted effect of over 55% in size
LmPK inhibitor – qHTS Assay for Inhibitors of Leishmania Mexicana Pyruvate Kinase (LmPK); purified LmPK, Kinase-Glo ATP luminescence, 1 h; Potency, µM (top dose mostly 57.5 µM), inactives show at the highest dose activity change, negative = inhibition, usual class: inhibitors; actives 0.37% (n = 290,000); Q27686; note: % is set by controls: 0 for no effect and ±100 for the full control effect
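Purified LmPK (0.1 nM) with 0.5 mM PEP and 0.1 mM ADP in imidazole buffer pH 7.2 with MgCl2/KCl, 1 h at room temperature. ATP formed was read by luciferase luminescence and normalized to no-enzyme and uninhibited controls.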
An asterisk follows results filed as active; ? = inconclusive; . = no result shown; [ ] = remark or other dose. Unless noted, calls come from the whole dose curve; as a rule, active = well fitted curve in the direction sought with a large enough effect; inconclusive = small, poorly fitted or top-dose-only effect, or another doubt; inactive = no such curve, though single readings can be large; an effect the other way counts as inactive or inconclusive. Potency is the fitted concentration of half-maximal effect.

SMILES	Giardia FBPA inh	RE007 growth inh	Tb PYK inh	SARS PLpro yeast	LmPK inhibitor
COc1ccccc1-n1c(-c2cccnc2)n[nH]c1=S	-28.6%	12.2%	?	0.4%	14.1µM*
N#CC1C(=O)c2ccccc2C1c1ccccc1 (stereo unspecified)	.	8.91µM*	-25.2%	.	.
O=C(/C=C/c1ccccc1)Nn1cnnc1	7.7%	8.6%	4.7%	4.6%	6.1%
O=C(N/N=C/c1ccc(N2CCOCC2)o1)c1cccc([N+](=O)[O-])c1	?	3.0%	12.6µM*	15.5%	-2.9%
C=CCn1c(C(c2ccccc2)c2ccccc2)n[nH]c1=S	-4.7%	-8.0%	?	0.2%	-29.7%
CCN1C(=O)[C@H]2[C@H]3[C@H](O)[C@H](O)C/C(=N/OCC(C)C)[C@H]3CC[C@@H]2C1=O	-0.7%[12.9 µM]	.	.	.	.
C=CCn1c(-c2ccccc2)c[nH]c1=S	-19.2%	11.3%	?	8.3%	12.6µM*
O=C(/C=C\Nc1ccc2c(c1)OCO2)c1cccs1	-7.7%	?	?	-3.0%	11.2µM*
OC[C@H]1O[C@@H](n2cnc3c2NC=NC[C@H]3O)C[C@@H]1O	.	.	-15.8%	.	.
COc1ccc(NC(=S)Nc2cccc3cnccc23)cc1	?	-28.1%	-10.2%	-5.4%	0.1%
Cc1ccc(NC(=O)N2CCC(CN3CCCCCC3)CC2)c(Cl)c1	.	.	4.7%	.	.
CC(C)(S)[C@@H](N)C(=O)O	12.6µM*	-9.6%[18.4 µM]	0.7%	2.3%	-5.9%
O=C(Nc1ccc2c(c1)OCO2)c1cccs1	-19.6%	?	-14.2%	.	25.1µM*
Cn1cccc1/C=N/NC(=O)Cc1ccccc1	1.7%	-2.2%	-2.3%	1.6%	4.1%
O=C(N/N=C/c1ccccc1)NC1CCCCC1	13.2%	1.4%	2.6%	-18.1%	-0.6%
Cc1ccsc1/C=N/N=C/c1sccc1C	17.5%	-11.7%	-23.6%	-7.1%	-23.8%
C/C(CCN1CCCCc2nc(C)c(C)cc21)=N\O[C@@H](C)c1cc(-c2c(C)cc(C)cc2C)no1	-0.6%[12.9 µM]	.	.	.	.
CN(C)CCCN(C(=O)c1ccc(S(=O)(=O)N2CCOCC2)cc1)c1nc2ccc(F)cc2s1	.	6.2%	-5.7%	3.3%	-5.8%
Cc1[nH]c2ccccc2c1/C=N/Nc1ccccn1	-3.3%	.	.	-4.7%	1.5%
COC(=O)C1=C(C)NC(=O)/C1=C\c1cc(C)n(-c2ccccc2C)c1C	-24.1%	15.8µM*	-1.0%	-19.4%	0.0%
CCOC(=O)C1=C(CN2CCN(c3cccc(Cl)c3)CC2)NC(=O)NC1c1ccc(Cl)cc1 (stereo unspecified)	.	.	-2.0%	.	.
O=C(Nc1ccc(N2CCCCC2)cc1)c1ccccc1	1.7%	?	-17.2%	-14.7%	3.55µM*
COc1cccc(CN2CCNC(=O)C2CC(=O)N(C)CC2CCOCC2)c1 (stereo unspecified)	.	-12.6%	-1.7%	4.3%	-8.0%
Cc1[nH]n(-c2ccccc2)c(=O)c1C=Nc1cnc2ccccc2c1	-11.8%	-24.6%	-3.9%	-8.1%	-3.8%
COc1cccc(-c2ccc3ncnc(NCc4cccc(F)c4)c3c2)c1	.	.	.	8.91µM*	.
SMILES	Giardia FBPA inh	RE007 growth inh	Tb PYK inh	SARS PLpro yeast	LmPK inhibitor
Cc1ccc(/C=C/c2nc3ccccc3n2S(=O)(=O)c2cccc(Cl)c2)cc1	.	.	-8.9%	.	.
Cc1occc1C(=O)N/N=C/c1cnn(C)c1C	-1.1%	1.0%	-16.4%	-14.3%	15.8µM*
Cc1ccc(-c2cc3nc(C)cc(NCc4ccco4)n3n2)cc1	-17.9%	?	0.8%	-17.9%	28.2µM*
Clc1cccc(Cc2c(-c3ccco3)nc3ccc(Cl)cn23)c1	.	?	20µM*	.	.
Cc1cc(C)c(S(=O)(=O)Nc2cc(SCC(=O)O)c(O)c3ccccc23)cc1C	3.97µM*	-14.1%	10µM*	-6.4%	20µM*
CC(N=Cc1ccccc1O)c1ccccc1 (stereo unspecified)	10.7%	0.9%	-15.6%	15.7%	-17.0%
